Laboratory results reported in ChEMBL document CHEMBL2218924, “A broad activity screen in support of a chemogenomic map for kinase signalling research and drug discovery” (Biochem J, 2013).

Biological target: MAP kinase-activated protein kinase 3 (Homo sapiens) (UniProt Q16644)
Conditions: at 1 µM

MAP kinase-activated protein kinase 3 (Homo sapiens), sequence (Q16644 whole entry, looked up): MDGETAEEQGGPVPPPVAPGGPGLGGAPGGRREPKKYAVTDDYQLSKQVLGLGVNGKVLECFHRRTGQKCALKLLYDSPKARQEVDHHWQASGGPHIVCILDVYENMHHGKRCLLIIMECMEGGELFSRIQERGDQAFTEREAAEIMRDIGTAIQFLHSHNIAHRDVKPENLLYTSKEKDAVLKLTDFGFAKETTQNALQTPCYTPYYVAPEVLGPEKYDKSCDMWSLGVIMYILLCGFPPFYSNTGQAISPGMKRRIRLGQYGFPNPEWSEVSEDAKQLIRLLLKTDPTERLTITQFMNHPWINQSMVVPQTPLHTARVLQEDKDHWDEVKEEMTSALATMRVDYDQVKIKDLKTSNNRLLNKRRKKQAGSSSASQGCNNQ

SMILES	residual activity [%]
Oc1c2ccccc2c2c3c(cccc13)N=N2	100
Nc1ncnc2c1c(-c1ccc(Oc3ccccc3)cc1)cn2C1CCCC1	114
O=C1Nc2ccc(Cl)cc2/C1=C/c1cc(Cl)c(O)c(Cl)c1	92
c1ccc2c(-c3ccncc3)c[nH]c2c1	103
Ic1cccc(CSc2nnc(-c3ccncc3)o2)c1	111
CCOC(=O)c1c(C)[nH]c(/C=C2\C(=O)Nc3ccccc32)c1C	98
Nc1nc(Nc2ccc(S(N)(=O)=O)cc2)nn1C(=O)c1c(F)cccc1F	103
COc1ccc2c(c1)c(C1=C(c3c[nH]c4ccccc34)C(=O)NC1=O)cn2CCCN(C)C	103
